JMJD2A Tudor: JMJD2A Tudor domain (human) inhibition | O75164 | AID 504339 | Potency, µM (titrated, usually from 114 µM), usual class: inhibitors | hit rate 4.4% among 390,000 | AlphaScreen JMJD2A-Tudor / H3K4me3 peptide binding; further: nearly all actives have a fitted effect of over 50% in size
G9a block: G9a (human) methyltransferase inhibition; Q96KQ7; G9a H3K9 monomethylation, AlphaScreen, 2 h; Potency, µM (highest dose often 102 µM), actives largely listed as inhibitors; hit rate 8.8% among 350,000; further: nearly all actives have a fitted effect of over 75% in size
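Compounds were preincubated with 20 nM G9a for 15 min, after which biotinylated H3K9 peptide (500 nM) and SAM (20 uM) started a 2 h room-temperature reaction. Monomethylated product was quantified by antibody-based AlphaScreen chemiluminescence.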
HP1b chromo inh: inhibitors of HP1-beta chromodomain binding to methylated histone tails. Potency, µM (highest dose often 114 µM), actives largely listed as inhibitors. AID 540317. AlphaScreen HP1-beta / biotin-H3K9me3 peptide binding. hit rate 0.56% among 390,000; further: nearly all actives have a fitted effect of over 70% in size
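AlphaScreen: HP1-beta (50 nM) preformed 30 min with biotin-H3(1-18)K9me3 peptide (50 nM) in PBS pH 7.4, 0.01% Tween-20. Compound added for 30 min at RT, then streptavidin donor/nickel chelate acceptor beads (10 ug/mL) for 30 min.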
PLK1 PBD block: blocks phosphopeptide binding to human PLK1 polo-box domain | P53350 | Plk1 PBD binding of FITC phosphopeptide, fluorescence polarization | Potency, µM, most hits filed as inhibitors | hit rate 2.8% among 360,000; further: series mostly up to about 57 µM; nearly all actives have a fitted effect of over 65% in size
Target sequence (P53350 whole entry, looked up, the tested form may be a part): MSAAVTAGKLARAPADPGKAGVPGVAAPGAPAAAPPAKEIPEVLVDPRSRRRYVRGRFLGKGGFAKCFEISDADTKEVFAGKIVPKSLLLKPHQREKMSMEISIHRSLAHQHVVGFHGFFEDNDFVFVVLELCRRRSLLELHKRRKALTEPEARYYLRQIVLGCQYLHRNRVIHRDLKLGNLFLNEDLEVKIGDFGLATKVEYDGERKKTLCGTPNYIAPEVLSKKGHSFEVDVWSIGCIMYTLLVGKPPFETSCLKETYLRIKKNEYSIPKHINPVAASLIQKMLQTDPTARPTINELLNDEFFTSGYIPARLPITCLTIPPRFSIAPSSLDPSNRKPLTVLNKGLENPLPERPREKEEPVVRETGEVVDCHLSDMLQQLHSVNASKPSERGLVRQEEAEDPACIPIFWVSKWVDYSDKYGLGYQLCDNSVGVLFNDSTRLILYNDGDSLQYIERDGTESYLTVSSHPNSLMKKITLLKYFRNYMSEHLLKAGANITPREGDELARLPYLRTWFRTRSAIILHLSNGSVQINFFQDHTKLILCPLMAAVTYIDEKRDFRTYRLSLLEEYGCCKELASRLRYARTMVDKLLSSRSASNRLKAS
PI5P4K alpha inh: inhibitors of human PI5P4K alpha; PI5P4Kalpha enzyme, ADP-Glo luminescence, 60 min; active compounds read low; max response, %; hit rate 1.2% among 330,000; AID 652105; active means max response of -50% or lower; inconclusive means between -30% and -50%; inactive means -30% or higher; further: value at the top dose of about 77 µM
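Reactions run in 0.038 M HEPES pH 7.4, 0.28 mM EGTA, 0.1% CHAPS and 5% DMSO, with PI5P4Kalpha, substrate, compound and 5 microM ATP final, one hour at room temperature. Readout is ADP-Glo luminescence.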
BAZ2B inh: BAZ2B (human) inhibition. AlphaScreen BAZ2B-H3K14Ac peptide displacement. AID 504333. Potency, µM (series often up to 114 µM), actives largely listed as inhibitors. hit rate 4.4% among 360,000; further: nearly all actives have a fitted effect of over 60% in size
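AlphaScreen luminescence quantifies BAZ2B engagement of H3K14Ac peptide; the protein and biotinylated peptide are both at 50 nM final, buffer PBS pH 7.4 with 0.01% Tween-20, all steps at room temperature.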
Hits are given with their value; 0 = inactive; ? = inconclusive; - = no result given; [ ] = dose if it differs, or a comment. Shown are actives, neighbours in structure and some others; about 12% of the full set was active somewhere. Unless noted, the call rests on the fitted dose curve; in most records, active means well fitted curve in the direction sought with a large enough effect; inconclusive means small, poorly fitted or top-dose-only effect, or another doubt; inactive means no such curve, though single readings can be large; an effect the other way counts as inactive or inconclusive.

SMILES	JMJD2A Tudor	G9a block	HP1b chromo inh	PLK1 PBD block	PI5P4K alpha inh	BAZ2B inh
CC(=O)N1/C(=C/c2ccc(N(C)C)cc2)C(=O)c2ccccc21	18µM	11µM	22µM	0	0	10µM
O=C(/C=C/c1cccc(Cl)c1)N1CCC(Cc2ccccc2)CC1	0	0	0	0	0	0
COc1cc(OC)c(OC)cc1CNC(=O)c1cccc(S(=O)(=O)N2CCc3ccccc3C2)c1	?	?	0	0	0	?
O=C(CN1CCN(c2ncccn2)CC1)NCc1ccccc1	0	56.2µM	0	0	0	0
O=C1c2cccc3c([N+](=O)[O-])ccc(c23)C(=O)N1O	?	?	0	?	?	50.1µM
CCCS(=O)(=O)c1nc(S(=O)(=O)c2ccc(C)cc2)c(NCc2ccco2)s1	0	40µM	0	0	0	0
COc1ccccc1C(c1nnnn1CCc1ccccc1)N1CCCCCC1 (stereo not drawn)	0	0[12.7 µM]	0	0	0	0
CCCCOc1ccc(C(=O)N/C(=C/C=C/c2ccccc2)C(=O)O)cc1	0	50µM	0	0	0	?
NC(=S)Nc1nc2ccccc2[nH]c1=O	-	7.9µM	-	-	-	?
COc1ccc2c(c1)[C@H]1[C@H](CO2)[C@H](c2ccccc2)[C@]2(C)C(=O)N[C@H](C)C(=O)N12	0	0[0.501 µM]	0	0	0	0
COc1ccc(/C=C2/SC(=S)N(n3c(C)ccc3C)C2=O)cc1	35.5µM	15.8µM	?	0	0	10µM
Cc1c(C(=O)N/N=C/C(C)C)[nH]c2ccc([N+](=O)[O-])cc12	0	0	0	0	0	0
CCn1c(C)c(C(C)=O)c(N2CCCCC2)nc1=S	0	44.7µM	0	0	0	0
Cc1ccc(OC(C)C(=O)N2CCN(CCc3ccccn3)CC2)cc1C (stereo not drawn)	0	0	0	-	-	0
Nc1c(-c2nc(-c3ccc4c(c3)OCO4)cs2)c2ccccn2c1C(=O)c1ccccc1	?	0	0	-	-	0
O=C(NCc1ccccn1)c1ccc(=O)oc1	8.9µM	3.2µM	0	0	0	6.3µM
Cc1c(O)ccc(C(=O)CN2CCN(c3ccc(F)cc3)CC2)c1O	0	45µM	0	0	0	0
Cc1ccn2c(Nc3ccc4c(c3)OCCO4)c(-c3cccs3)nc2c1	?	14µM	?	-	-	25µM
COc1ccc(-c2cc(=O)oc3cc(OCC(=O)Nc4ccccn4)ccc23)cc1	17.8µM	0	0	2.99µM	?	0
O=C(CCN1C(=O)C2CC=CCC2C1=O)Nc1cc(C(F)(F)F)ccc1N1CCCC1 (stereo not drawn)	0	?	0	0	0	0
Cc1nc2ccccc2nc1SCC(=O)c1ccccc1	0	?	0	0	0	0
Nc1c2c(=O)oc(-c3ccccc3)cc2nn1-c1ccccc1	0	0	0	0	-	0
NC(=O)CC(NC(=O)Cc1cccc2ccccc12)c1ccc(NCCCN2CCCC2=O)c([N+](=O)[O-])c1 (stereo not drawn)	0	71µM	0	0	0	0
O=C(NCC#CCOCc1ccccc1)c1ccccc1	0	50µM	0	27µM	0	0
CCOc1ccccc1NC(=O)N1CCN(Cc2cc(=O)n3nc(-c4ccc(C)cc4)sc3n2)CC1	0	0	0	-	-	0
SMILES	JMJD2A Tudor	G9a block	HP1b chromo inh	PLK1 PBD block	PI5P4K alpha inh	BAZ2B inh
COc1ccc(CN2CCOCC2)cc1OC	0	0	0	0	0	0
COc1ccc(NC(=O)c2nc[nH]c2C(=O)NCc2ccccc2)cc1	0	0[2.33 µM]	0	0	0	0
Cc1csc(CNc2ncnc3ccc(-c4ccc5c(c4)OCO5)cc23)c1	0	0[12.7 µM]	0	-	-	0
COc1ccc(S(N)(=O)=O)cc1C(=O)NNC(=O)C1COc2ccccc2O1 (stereo not drawn)	0	-	0	0	0	-
COc1ccc(NS(=O)(=O)c2ccc(NC(C)=O)cc2)c(OC)c1	?	0	0	24µM	0	0
Cn1c(=O)n(C)c2cc(S(=O)(=O)Nc3ccccc3C(=O)O)ccc21	0	0	0	0	0	0
